# The campaign covered roughly 350,000 compounds. About 31,000 (8.9%) were called active. Another 15% or so got no clear call; they are omitted. The list comes from a sample in which actives are over-represented; it also holds similar structures and randomly drawn compounds. Where a call stands in place of a potency, no number is given. A number with no mark means an inactive call. The call rests on the fitted dose curve; in most records, active means well fitted inhibition curve with a large enough effect; inconclusive means small, poorly fitted or top-dose-only effect; inactive means no such curve, though single readings can be large or run the other way.
# Target: Histone-lysine N-methyltransferase EHMT2 (Homo sapiens) (UniProt Q96KQ7)
# Test: qHTS Assay for Inhibitors of Histone Lysine Methyltransferase G9a; further: nearly all actives have a fitted effect of over 75% in size
# Conditions: G9a H3K9 monomethylation, AlphaScreen, 2 h; series mostly up to 59 µM
# In short: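 G9a (20 nM) was preincubated 15 min with compound, then reacted 2 h at room temperature with 500 nM biotin-H3K9 peptide and 20 µM SAM. Monomethyl-H3K9 detected by AlphaScreen using anti-H3K9me1 antibody.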
# Potency means the concentration at half of the fitted maximal effect.
# Histone-lysine N-methyltransferase EHMT2 (Homo sapiens), sequence (Q96KQ7 913-1193 limits assumed): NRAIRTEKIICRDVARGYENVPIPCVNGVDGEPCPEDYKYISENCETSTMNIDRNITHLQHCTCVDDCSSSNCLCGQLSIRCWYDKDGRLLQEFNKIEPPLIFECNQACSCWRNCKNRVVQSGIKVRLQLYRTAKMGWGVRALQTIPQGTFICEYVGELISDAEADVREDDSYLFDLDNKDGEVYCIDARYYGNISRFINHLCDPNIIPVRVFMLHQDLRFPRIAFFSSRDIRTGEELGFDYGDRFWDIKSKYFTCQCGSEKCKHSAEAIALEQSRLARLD
SMILES,"activity, negative = inhibition",Potency
C/C(=N\NC(=O)c1ccccc1F)c1ccccn1,,inactive
COc1ccc2c3c(c(=O)oc2c1)C1O[C@](CCCCN2C(=O)c4ccccc4C2=O)(Cc2c1ccc1ccccc21)O3,-1.18% [at 2.33 µM],
COc1ccc(S(=O)(=O)N2CCOCC2)cc1NC(=O)Cc1c(F)cccc1Cl,17.5% [at 12.7 µM],
Cc1ccc(S(=O)(=O)c2nc(-c3cccs3)oc2NCc2cccnc2)cc1,,25.1 µM (active)
COc1ccc(-c2noc(C(C)NS(=O)(=O)c3ccc(NC(C)=O)cc3)n2)cc1 (stereo not given),,inactive
COc1ccc(-c2sc3ccc(OC)cc3c2C#Cc2ccccn2)cc1,-2.78% [at 0.501 µM],
COc1cc2c(=O)c(S(=O)(=O)c3ccc(C(C)C)cc3)cn(Cc3ccccc3C)c2cc1OC,,inactive
COc1ccc(OC)c(CNC(=O)Cn2nc(C)c3c(C)n(-c4ccccc4)nc3c2=O)c1,,inactive
CCOC(=O)c1ccc(NC(=O)c2csc3c2CCCCC3)cc1,,inactive
O=C(CC1Oc2ccccc2NC1=O)NCc1ccc(F)cc1 (stereo not given),,inactive
COc1ccc(S(=O)(=O)N2CCCC(C(=O)N3CCN(C)CC3)C2)cc1C (stereo not given),,inactive
Cc1c(C(=O)NCC(c2ccco2)N2CCCC2)oc2ccc(Cl)cc12 (stereo not given),,inactive
CC(C)(C)c1ccc(OCC(=O)N2CCC(c3nc4ccccc4s3)CC2)cc1,,inactive
COc1ccc(NC(=O)CSc2ncnc3[nH]ncc23)cc1,6.21% [at 102 µM],
COc1ccc(CCNC(=O)CSc2nnc(CNC(=O)c3cccs3)o2)cc1OC,30% [at 12.7 µM],
COc1ccc(OC)c(NC(=O)CSc2nc3cccnc3n2C)c1,-2.8% [at 12.7 µM],
C=CCn1c(SCc2ccc(C(=O)NCCO)cc2)nc2ccccc2c1=O,,inactive
O=C(NCCc1cccc(F)c1)C1CCCN(c2nc3ccccc3s2)C1 (stereo not given),,inactive
COC(=O)c1ccccc1NC(=O)c1cc(-c2ccccc2O)no1,,inactive
COc1cc(/C=C2/C(=O)NN(c3ccc(F)cc3)C2=O)cc([N+](=O)[O-])c1O,,39.8 µM (active)

SMILES,"activity, negative = inhibition",Potency
COc1ccccc1-c1cc(C(=O)N2CCCCC2)no1,,inactive
Cc1c(Cl)cccc1NC(=O)C1CCCN(c2ncnc3onc(C)c23)C1 (stereo not given),,inactive
O=[N+]([O-])c1ccc2nc(-c3ccccn3)[nH]c2c1,,inactive
COc1ccc(N2C(=O)CC(SC(C)C)C2=O)cc1 (stereo not given),-27.2% [at 102 µM],
CCN(CC)CCn1c2c(c(SCC(=O)Nc3ccc(C(C)C)cc3)nc1=O)CCC2,,inactive
Cn1c(=O)c2sccc2n2c(CCC(=O)NCc3ccccc3Cl)nnc12,,inactive
C/C(=N/NC(=O)C1COc2ccccc2O1)c1ccco1 (stereo not given),,inactive
CCS(=O)(=O)N1CCc2cc(C(=O)N3CCN(c4ccccc4OC)CC3)ccc21,,inactive
CC(C)OCC(O)CN1CCN(C(c2ccccc2)c2ccccc2)CC1 (stereo not given),,50.1 µM (active)
COc1ccc(N2CCN(Cc3nnc(-c4ccccc4)o3)CC2)cc1,,35.5 µM (active)
COc1ccc(C2C(=O)N(C3CCCCCC3)CC(=O)N2CCc2ccc(Cl)cc2)cc1OC (stereo not given),,inactive
Cc1c(NC(=O)Nc2ccc(F)c(Cl)c2)c(=O)n(-c2ccccc2)n1C,,inactive
S=c1[nH]nc(/C=C/c2ccccc2)o1,,22.4 µM (active)
COc1ccc(-c2c(-c3ccc(OC)cc3O)nc(C)nc2C(F)(F)F)cc1,,inactive
CCOCC(=O)Nc1ncc(S(=O)(=O)c2ccc([N+](=O)[O-])cc2)s1,,35.5 µM (active)
CCN(Cc1ccccc1)C(=O)c1cn(-c2cccc(OC)c2)c(=O)c2ccccc12,,11.2 µM (active)
COC(=O)c1ccc(CSc2nncn2N)cc1,,inactive
CCOC(=O)c1cnc2ccc(F)cc2c1Nc1ccc2c(c1)OCCO2,,inactive
Cc1ccc(Nc2nc(-c3ccc(O)cc3O)cs2)nc1,,10 µM (active)
Cc1ccc(Nc2c(-c3ccc(N(C)C)cc3)nc3nc[nH]n23)cc1,,2.51 µM (active)

SMILES,"activity, negative = inhibition",Potency
CCOc1ccc(OCC)c(Nc2nc3ccccc3n3nnnc23)c1,,inactive
Cc1cc(C)cc(NC(=O)CSc2nc3nccnc3c(=O)n2CCc2c[nH]c3ccccc23)c1,,inactive
O=C(Nc1ccc2c(c1)OCCO2)C1CCCC1,2.92% [at 12.7 µM],
CCC(C(=O)N1CCN(S(=O)(=O)c2sc(C(=O)O)c(C)c2C(=O)O)CC1)c1ccccc1 (stereo not given),-9.12% [at 2.33 µM],
COC(=O)C(CC(=O)Nc1cc(C)ccc1C)Nc1ccccc1OC (stereo not given),-11.9% [at 2.33 µM],
CCOC(=O)C(C)N(c1ccccc1Cl)S(C)(=O)=O (stereo not given),25.6% [at 12.7 µM],
Cc1ccc(C(=O)Nc2c(C(=O)NC(C)(C)C)oc3ccccc23)cc1,,inactive
Cc1ccc2nc(NC(=O)C3CCN(S(=O)(=O)c4ccc5c(c4)oc(=O)n5C)CC3)sc2c1,,inactive
CN(CC(=O)Nc1ccc(Cl)cc1)C(=O)c1ccc(COc2ccccc2)cc1,,inactive
Cc1cccc(C(=O)NCC(=O)OCC(=O)N(C)CC(=O)Nc2ccccc2Cl)c1,,inactive
S=C(NCc1ccc(Cl)cc1)NC1CCCCC1,,inactive
O=C(CSc1nccn1C1CCCC1)Nc1cc(C(F)(F)F)ccc1Cl,,12.6 µM (active)
CCNS(=O)(=O)c1ccc(NC(=O)CSc2nc(-c3ccco3)cc(C(F)(F)F)n2)cc1,,inactive
COc1cccc(CNC(=O)c2ccc3c(Cl)c4c(nc3c2)CCCC4)c1,,inactive
Cc1ccc(-c2nn(-c3ccc(F)cc3)cc2C(=O)NCC(c2cccs2)N2CCOCC2)cc1 (stereo not given),,inactive
CC(C)Oc1ccc(S(=O)(=O)N2CCOCC2)cc1NC(=O)C1CCCC1,,inactive
Cc1ccc(Cl)c(OCC(=O)N2CCc3ccccc3C2)c1,,inactive
Cc1cc(Nc2cccc(C(F)(F)F)c2)nc2ccc(NC(=O)c3ccc(=O)[nH]c3)cc12,,inactive
O=[N+]([O-])c1ccc(N/N=C/c2ccccc2)cc1,-4.27% [at 102 µM],
COc1ccccc1N1CC(C(=O)Nc2nnc(SCC(=O)NCC3CCCO3)s2)CC1=O (stereo not given),,31.6 µM (active)
